Sampled rows, rich in hits. Any-hit rate of the full collection: about 2.2%.
PGC1a acetyl inh: inhibitors of PGC1a acetylation signal, primary screen, cell-based, U2OS, AlphaScreen, inhibitor mode | inhibition, % at 15.6 µM | 350,000 tested, 0.17% active | AlphaScreen anti-acetyl-lysine; with virally co-expressed GCN5 acetyltransferase | AID 651687, 2012;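 active = every replicate shows inhibition of at least 40%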;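 note: 0% = neutral control wells and 100% = positive control wells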
DENV2 CPE: inhibitors of DENV2 cytopathic effect, primary screen, cell-based, plate reader, single concentration. DENV2-infected cells, cytopathic effect rescue. CPE inhibition, % at 9.99 µM. 350,000 tested, 1.7% active. AID 651640, 2012; in the data active = CPE inhibition above about 20%, passing the limit was not always enough; tested in BHK-21 cells;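 note: 0% = median of neutral control wells and 100% = median of positive control wells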
miR122 inh: miR-122 Renilla sensor signal increase in Huh7, primary screen, miR-122 inhibitor project, cell-based, single point, plate reader | Huh7 miR-122 Renilla luciferase sensor, 48 h; neutral wells = 0, positive control = 100 | activation (reporter increase), % at 12.5 µM | 340,000 tested, 0.3% active | AID 602342, 2012;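 active = mean replicate activation score at least 90 and every replicate individually at or above 90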;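 note: higher luciferase means less miR-122 activity so hits act as miR-122 inhibitors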
C2C12 statin: suppressors of statin myotoxicity in C2C12 myotubes, primary screen, cell-based, single point, plate reader; rescue of ATP level, % at 7.49 µM; 330,000 tested, 0.78% active; C2C12 myotubes + simvastatin, ATP luminescence, 48 h; scaled: DMSO 0, geranylgeraniol control 100;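 active = mean ATP rescue above about 67%, or every replicate alone reaching that limit, limit read from the data, passing the limit was not always enough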;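 note: myotubes were challenged with 10 µM simvastatin during compound exposure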
PvdQ acylase: P. aeruginosa PvdQ acylase inhibitors, primary screen, biochemical, fluorescence, plate reader and imaging, single point; inhibition, % at 10 µM; 340,000 tested, 0.063% active; AID 488965, 2010; purified PvdQ acylase; in the data active = inhibition above about 30%, passing the limit was not always enough;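 note: 0% = vehicle neutral wells and 100% = reference inhibitor wells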
* = called active by the depositor; [ ] = remark or other dose.

For Cc1ccc(CSc2nnc3nc(C)cc(C)n23)cc1 the results were PGC1a acetyl inh 17.5, miR122 inh -3.3, C2C12 statin 138.9* and PvdQ acylase -16.1.
`COc1ccc(S(=O)(=O)N(C)C[C@@H]2Oc3ccc(NC(=O)c4ccncc4)cc3CC(=O)N([C@H](C)CO)C[C@H]2C)cc1` gave PGC1a acetyl inh -2.4, DENV2 CPE 4.0, miR122 inh -4.7[16.7 µM] and C2C12 statin 11.8.
`CCOC(=O)C1CCCN(C(=O)CSc2ccc(Br)cc2)C1` (stereo not given) gave PGC1a acetyl inh 78.1*, miR122 inh 1.3 and PvdQ acylase -8.3.
For C[C@@H]1CCCCO[C@@H](CN(C)C(=O)Nc2cccc3ccccc23)[C@H](C)CN([C@H](C)CO)C(=O)c2cc(NC(=O)CCC(F)(F)F)ccc2O1 the results were PGC1a acetyl inh -25.1, DENV2 CPE 99.1* and miR122 inh -11.7[16.7 µM].
O=C(CCNS(=O)(=O)c1ccccc1C(F)(F)F)N1CCN(C(c2ccccc2)c2ccccc2)CC1 was read as PGC1a acetyl inh -2.5, DENV2 CPE 91.5*, miR122 inh -5.5, C2C12 statin 43.8 and PvdQ acylase -3.5.
Screening Cc1cc(NC(=O)CSc2nc3ccsc3c(=O)n2Cc2ccccn2)n[nH]1 returned PGC1a acetyl inh -4.0, DENV2 CPE 5.1, miR122 inh -8.7, C2C12 statin 93.1* and PvdQ acylase 0.0.
COc1ccccc1NS(=O)(=O)c1cc(NC(=O)C(C)(C)C)ccc1N1CCOCC1 was read as DENV2 CPE 12.7, miR122 inh 85.7, C2C12 statin -10.0 and PvdQ acylase -11.5.
Screening C[C@@H]1CCCCO[C@H](CN(C)C(=O)CCCN(C)C)[C@@H](C)CN([C@H](C)CO)C(=O)c2cc(NS(=O)(=O)c3ccc(F)cc3)ccc2O1 returned PGC1a acetyl inh 5.9, DENV2 CPE 4.6 and miR122 inh -3.4[16.7 µM].
Screening CCNC(=O)[C@H]1[C@H](CO)[C@H]2Cn3c(ccc(-c4ccc(OC)cc4)c3=O)[C@@H]1N2CC returned DENV2 CPE 79.0*, miR122 inh -0.1[16.7 µM] and C2C12 statin -21.0.
For O=C(Nc1ccc(Br)c(Cl)c1)c1ccco1 the results were PGC1a acetyl inh -13.5, miR122 inh 143.9*, C2C12 statin 11.8 and PvdQ acylase -11.3.
For COc1ccc(S(=O)(=O)N(C)C[C@H]2Oc3c(NC(=O)Nc4ccccc4)cccc3C(=O)N([C@H](C)CO)C[C@@H]2C)cc1 the results were PGC1a acetyl inh -12.3, DENV2 CPE 17.8, miR122 inh 2.7, C2C12 statin -7.4 and PvdQ acylase -0.3.
For C[C@@H]1CCCCO[C@@H](CN(C)C(=O)CCCN(C)C)[C@H](C)CN([C@H](C)CO)C(=O)c2cc(NC(=O)Nc3ccc4c(c3)OCO4)ccc2O1 the results were PGC1a acetyl inh 1.0, DENV2 CPE -3.4 and miR122 inh -2.6[16.7 µM].
For N#Cc1ccc(-c2ccc([C@H]3[C@H]4CN(C(=O)Nc5ccc(F)cc5)CCCCN4[C@H]3CO)cc2)cc1 the results were PGC1a acetyl inh -12.5, DENV2 CPE 23.8*, miR122 inh -0.9[16.7 µM] and C2C12 statin 2.2.
For C[C@H](CO)N1C[C@H](C)[C@H](CN(C)C(=O)Nc2ccc3c(c2)OCO3)Oc2ccc(NC(=O)Nc3ccc4c(c3)OCO4)cc2C1=O the results were PGC1a acetyl inh 0.5, DENV2 CPE -13.3, miR122 inh -11.7[16.7 µM] and C2C12 statin -9.1.
CCCNC(=O)Nc1ccc2c(c1)C(=O)N(C)C[C@H](OC)[C@H](C)CN(C)[C@H](C)CO2 was read as PGC1a acetyl inh -1.0, DENV2 CPE 38.3*, miR122 inh 19.8[16.7 µM] and C2C12 statin 9.9.
`CC1=NN(c2ccc(C)c(C)c2)C(=O)/C1=C\C=C\c1ccc([N+](=O)[O-])o1` gave PGC1a acetyl inh 59.3*, DENV2 CPE 2.9 and PvdQ acylase 8.5.
COc1ccc(NC(=O)N[C@@H]2CC[C@H](CCNC(=O)Cc3ccncc3)O[C@@H]2CO)cc1 was read as PGC1a acetyl inh -5.1, DENV2 CPE -4.0 and C2C12 statin 0.7.
`C[C@H]1CN([C@@H](C)CO)C(=O)c2c(c3ccccc3n2C)-c2ccccc2CO[C@H]1CN(C)Cc1cccc2c1OCCCO2` gave PGC1a acetyl inh 5.2 and DENV2 CPE -1.0.
For CC(=O)c1ccc(-c2cc([C@H]3[C@H]4C=CC[C@@H](C)[C@@H]4C(=O)N3Cc3ccccc3)ccc2F)cc1 the results were PGC1a acetyl inh 1.2, DENV2 CPE 6.7, miR122 inh -1.1, C2C12 statin 159.9* and PvdQ acylase -13.2.
For CC(C)C#Cc1ccc2c(c1)O[C@@H](CN(C)Cc1ccccc1)[C@@H](C)CN([C@H](C)CO)S2(=O)=O the results were PGC1a acetyl inh -42.8, DENV2 CPE -6.3, miR122 inh -5.8[16.7 µM] and C2C12 statin 7.9.
Screening CCCCn1nc(C(=O)Nc2ccc(-n3cnnn3)cc2)c2ccccc2c1=O returned PGC1a acetyl inh 0.8, DENV2 CPE 57.3*, miR122 inh -1.0, C2C12 statin -8.1 and PvdQ acylase -10.3.
`CCCCNC(=O)c1cc2c(C)cc(C)cc2[nH]1` gave DENV2 CPE 57.1* and PvdQ acylase -11.6.
For CCOC(=O)C1CN(S(=O)(=O)c2ccc(Cl)cc2)c2cc(S(=O)(=O)CC)ccc2O1 (stereo not given) the results were PGC1a acetyl inh -1.9, DENV2 CPE 2.1, miR122 inh 1.4 and PvdQ acylase -0.1.
Screening COc1ccc(N(C(=O)c2ccco2)S(=O)(=O)c2cc(OC)ccc2OC)cc1 returned PGC1a acetyl inh -0.5, miR122 inh 24.9, C2C12 statin 103.8* and PvdQ acylase -12.8.
Screening C[C@@H]1CN([C@@H](C)CO)C(=O)c2cc(NC(=O)CCC(F)(F)F)ccc2O[C@H]1CN(C)C(=O)Nc1cccc2ccccc12 returned PGC1a acetyl inh -33.3, DENV2 CPE -4.5, miR122 inh 1.3[16.7 µM] and C2C12 statin 15.0.
CC(=O)Cn1ncc(N2CCCCC2)c(Cl)c1=O was read as DENV2 CPE -0.6 and PvdQ acylase -8.7.
O=c1[nH]c(Nc2ccccc2Cl)cc2ccccc12 was read as PGC1a acetyl inh 0.2, DENV2 CPE 1.8, miR122 inh 5.8, C2C12 statin 136.3* and PvdQ acylase -6.3.
For CC(C)NC(=O)N(C)C[C@H]1OCCCC[C@@H](C)Oc2ccc(NC(=O)c3ccncc3)cc2C(=O)N([C@@H](C)CO)C[C@@H]1C the results were PGC1a acetyl inh 0.9, DENV2 CPE 2.1, miR122 inh 7.6[16.7 µM] and C2C12 statin 33.4.
CCOC(=O)NC(=O)/C(N=Nc1ccc(C(F)(F)F)cc1)=C(\C)O was read as PGC1a acetyl inh -0.2, DENV2 CPE -4.1, miR122 inh 10.9, C2C12 statin 98.8* and PvdQ acylase -13.6.

Screening data as filed in PubChem BioAssay.
